# An excerpt weighted towards active compounds, which were near 21% of everything screened.
# D3 antag: qHTS of D3 Dopamine Receptor Antagonist: qHTS. D(3) dopamine receptor (Homo sapiens), P35462. max response, negative = inhibition, %. AID 652054, 2013. D3R cells, DiscoveRx beta-arrestin luminescence, antagonist mode; active compounds read low. 360,000 tested, 2.5% active; in the data active = max response below about -50%; inconclusive = no clear call, values can overlap the other calls; note: % is set by controls: 0 for no effect and ±100 for the full control effect
# Target sequence (P35462 whole entry, looked up): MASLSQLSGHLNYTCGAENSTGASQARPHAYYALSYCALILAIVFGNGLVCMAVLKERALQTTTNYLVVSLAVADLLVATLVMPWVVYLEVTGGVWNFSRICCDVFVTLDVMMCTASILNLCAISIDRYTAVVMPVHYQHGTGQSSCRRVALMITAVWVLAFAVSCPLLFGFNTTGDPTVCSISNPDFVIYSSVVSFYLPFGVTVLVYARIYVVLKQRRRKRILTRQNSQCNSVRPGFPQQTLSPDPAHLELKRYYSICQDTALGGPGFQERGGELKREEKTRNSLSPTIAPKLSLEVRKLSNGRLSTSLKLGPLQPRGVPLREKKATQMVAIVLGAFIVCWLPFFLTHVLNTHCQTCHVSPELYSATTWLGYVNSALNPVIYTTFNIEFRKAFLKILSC
#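 Cells expressing the human receptor were seeded at 1500 cells/well, incubated overnight at 37 degrees C in 5% CO2, then exposed to library compounds with dopamine controls for 90 minutes at 37 degrees C before luminescent detection.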
# TDP1 cell noCPT: qHTS for Inhibitors of human tyrosyl-DNA phosphodiesterase 1 (TDP1): qHTS in cells in absence of CPT. DT40 Tdp1-/- hTDP1 cells, no CPT, ATP luminescence, 48 h. Potency, µM (top dose mostly 46.2 µM), inactives show top-dose activity change, negative = growth inhibition, usual class: inhibitors. AID 686978, 2013. 420,000 tested, 15% active; note: potency is the fitted concentration of half-maximal effect; % is set by controls: 0 for no effect and ±100 for the full control effect; nearly all actives have a fitted effect of over 55% in size
#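 No-CPT arm: Tdp1-/-;hTDP1 DT40 cells (400/well) plus compounds, incubated ≥48 hr at 37 °C. Readout CellTiter-Glo luminescence.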
# DRD3 agonist: qHTS of D3 Dopamine Receptor Agonist: qHTS; D(3) dopamine receptor (Homo sapiens), P35462; D3R DiscoveRx beta-arrestin cells, luminescence, 90 min; max activation, %; 410,000 tested, 0.58% active; in the data active = max activation above about 30%; note: 0% is about no effect
#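 Agonist mode: compounds and dopamine controls were applied to plated cells for 90 min at 37 degrees C after an overnight attachment at 1500 cells/well. Luminescent read-out followed 30 - 60 minutes at room temperature with DiscoveRx detection reagent.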
# ClpP mod: qHTS Assay for Activators of ClpP; Potency, µM (highest dose often 57.5 µM), without a hit: at the highest dose activity change, negative = active; 340,000 tested, 1.9% active; ATP-dependent Clp protease proteolytic subunit (Bacillus subtilis (strain 168)), P80244; purified B. subtilis ClpP, FRET peptide cleavage, 20 min; active = well fitted falling curve with a large enough effect; inconclusive = small, poorly fitted or top-dose-only effect; inactive = no such curve, though single readings can be large or run the other way; note: potency is the fitted concentration of half-maximal effect; the source files actives as falling curves though it sought activators and does not explain the sign; nearly all actives have a fitted effect of over 65% in size
#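 Buffer: 100 mM Tris/HCl pH8, 100 mM KCl, 0.05% low protease BSA, 2.5% glycerol, 0.01% Tween-20. ClpP 10 microg/mL final; 20 min RT; delta FRET normalized to ADEP and DMSO controls.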
# IL1B secr inh: qHTS for Inhibitors of Inflammasome Signaling: IL-1-beta AlphaLISA Primary Screen. THP-1 LPS/ATP IL-1B secretion, AlphaLISA, 16 h; active compounds read low. activity change, % at 57.5 µM. 360,000 tested, 4.7% active; in the data active = activity change below about -50%; inconclusive = mostly about -30% to -49%; note: % is set by controls: 0 for no effect and ±100 for the full control effect
#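 THP-1 cells pretreated 1 hr with compounds (up to 57.5 uM final), then stimulated with LPS (250 ng/mL final) plus ATP (1.25 mM final); secreted IL-1B measured by AlphaLISA after 16 hr, decreased signal indicating inhibition.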
# DT40 TDP1 CPT: qHTS for Inhibitors of human tyrosyl-DNA phosphodiesterase 1 (TDP1): qHTS in cells in presence of CPT | 420,000 tested, 12% active | Potency, µM (highest dose often 46.2 µM), without a hit: at the top dose activity change, negative = growth inhibition, actives largely listed as inhibitors | chicken DT40 Tdp1-/-;hTDP1 cells + 20 nM CPT, ATP luminescence, 48 h; note: potency is the fitted concentration of half-maximal effect; % is set by controls: 0 for no effect and ±100 for the full control effect; nearly all actives have a fitted effect of over 55% in size
#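 Chicken DT40 Tdp1-/- cells complemented with human TDP1, 400 cells/well, exposed to compounds plus 20 nM camptothecin for at least 48 h at 37 C; viability read as ATP content by CellTiter-Glo luminescence.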
# * = called active by the depositor; ? = inconclusive; . = no result shown. Unless noted, calls come from the whole dose curve; as a rule, active = well fitted inhibition curve with a large enough effect; inconclusive = small, poorly fitted or top-dose-only effect; inactive = flat fitted curve, though single readings scatter.
SMILES,D3 antag,TDP1 cell noCPT,DRD3 agonist,ClpP mod,IL1B secr inh,DT40 TDP1 CPT
CC(=O)Nc1ccc(C)cc1,21,-6%,6,-21%,9,-5%
CCOCCCNC(=O)CCC(=O)NNc1nc2ccccc2c2nc(-c3ccccc3)nn12,8,12µM*,-10,-5%,30,?
COc1cc(OC)cc(C(=O)N2CCN(Cc3ccccc3C(F)(F)F)CC2)c1,-21,?,-5,0%,-4,?
COc1cc2c(c(OC)c1OC)-c1ccc(NC(=O)c3ccc(F)cc3)c(=O)cc1[C@@H](NC(C)=O)CC2,30,7.3µM*,-1,-1%,14,8.2µM*
CCCN1C(=O)C2(c3ccccc31)c1c(oc3ccc(C)cc3c1=O)C(=O)N2CCOC (centres undefined),.,?,-2,1%,.,?
CCS(=O)(=O)N1CCN(c2ccc(C(=O)NC3C4CC5CC(C4)CC3C5)cc2[N+](=O)[O-])CC1 (centres undefined),5,8.2µM*,-7,25µM*,4,8.2µM*
CCOc1ccc(S(N)(=O)=O)cc1-c1nc2c(C(C)(C)C)nn(C)c2c(=O)[nH]1,-19,?,3,.,?,?
COc1cc(C2NC(=O)c3ccccc3O2)cc(OC)c1OC (centres undefined),23,-5%,8,6%,20,-14%
Cc1ccccc1SCC(=O)OCC(=O)NCc1ccccc1,11,13%,3,.,4,-3%
OC(Cn1cncn1)c1ccc(Cl)cc1Cl (centres undefined),0,-17%,-4,-11%,5,-16%
CCNS(=O)(=O)c1ccc(CCC(=O)N2CCC(C)CC2)cc1,8,4%,0,1%,0,4%
CCOC(=O)CC(=O)COc1nc2cc3c(nc2o1)CCCC3,-6,-2%,1,0%,-3,1%
Cc1ccccc1N1CCN(C2CCCN(C(=O)CCc3c(C)noc3C)C2)CC1 (centres undefined),?,23µM*,-27,-3%,-3,?
O=C(CCS(=O)(=O)c1nc(-c2cccs2)cc(C(F)(F)F)n1)Nc1cccc(O)c1,.,5.2µM*,-25,4%,.,2.3µM*
O=C(C(c1ccccc1)c1ccccc1)N1CCCc2ccccc21,-61*,?,0,-1%,14,?
Cc1nn(Cc2ccc(Cl)c(Cl)c2)c(C)c1NC(=O)c1noc2c1CCCCC2,42,13µM*,-2,-1%,-19,12µM*
Cc1c(C(=O)N(C)C)sc2nc(-c3ccccn3)[nH]c(=O)c12,-57*,?,1,?,-9,-22%
COC(=O)c1ccc(-n2c(C)cc(C(=O)CCl)c2C)cc1,?,2.6µM*,-11,2%,-99*,2.9µM*
COc1ccc(OCC(=O)Nc2ccc(Cl)c(-c3nc4ncccc4o3)c2)cc1,.,-23%,-15,-2%,.,-25%
COc1ccc(Cc2nnc(SCC(=O)c3c(N)n(C4CC4)c(=O)[nH]c3=O)o2)cc1,19,-14%,-1,0%,38,?
CCOC(=O)N1CCN(C(=O)CN2C(=O)/C(=C\c3cccc(OC)c3)SC2=S)CC1,.,8.9µM*,.,-1%,.,7.9µM*
O=C(c1ccc(-c2ccccc2)c(F)c1)C1CCCN(C(=O)c2cncs2)C1 (centres undefined),6,13µM*,12,.,?,?
Cc1cccc(Cn2nnc3ccccc32)c1O,-25,-22%,1,0%,16,?
